# Hits are enriched below; roughly 10% of the tested compounds scored in any of these assays.
# RORgamma inh – qHTS for inhibitors of ROR gamma transcriptional activity | Drosophila S2 Gal4-RORgamma UAS-luciferase reporter, 20 h | Potency, µM (series often up to 53.6 µM), without a hit: top-dose activity change, negative = inhibition, most hits filed as inhibitors | Nuclear receptor ROR-gamma (Mus musculus), P51450 | 310,000 tested, 5.4% active; further: on the % scale 0 is the no-effect control and ±100 the full control effect; nearly all actives have a fitted effect of over 60% in size
# Target sequence (P51450 whole entry, looked up, the tested form may be a part): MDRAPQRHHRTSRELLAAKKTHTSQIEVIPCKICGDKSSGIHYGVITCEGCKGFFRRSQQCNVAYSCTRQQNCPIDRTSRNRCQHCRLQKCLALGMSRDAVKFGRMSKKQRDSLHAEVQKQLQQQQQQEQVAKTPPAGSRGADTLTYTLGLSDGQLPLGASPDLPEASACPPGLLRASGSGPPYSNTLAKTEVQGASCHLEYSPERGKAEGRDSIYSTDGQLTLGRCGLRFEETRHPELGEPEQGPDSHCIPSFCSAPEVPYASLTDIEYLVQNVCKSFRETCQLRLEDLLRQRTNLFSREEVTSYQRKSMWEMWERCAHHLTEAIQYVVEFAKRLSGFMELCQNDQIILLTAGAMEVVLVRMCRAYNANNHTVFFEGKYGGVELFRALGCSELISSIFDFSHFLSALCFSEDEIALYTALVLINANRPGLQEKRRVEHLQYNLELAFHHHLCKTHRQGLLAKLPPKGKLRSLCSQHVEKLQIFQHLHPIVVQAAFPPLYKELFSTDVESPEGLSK
#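 Compounds are pin-transferred onto Drosophila Schneider cells expressing a copper-inducible Gal4–ROR gamma transactivation domain fusion. After 1 hr, copper sulfate is added to 700 uM final; luciferase is read 20 hr later.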
# ELG1 repair inh – qHTS screen for small molecules that inhibit ELG1-dependent DNA repair in human embryonic kidney (HEK293T) cells expressing luciferase-tagged ELG1. Potency, µM (titrated, usually from 46.1 µM), inactives show top-dose activity change, negative = inhibition, hits mostly inhibitors. 330,000 tested, 2.3% active. HEK293T ELG1-luciferase reporter, luminescence, 16 h; DNA damage induced by 5-fluorouridine; further: on the % scale 0 is the no-effect control and ±100 the full control effect; nearly all actives have a fitted effect of over 55% in size
#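 DMSO vehicle served as the neutral condition. Each well held 2,000 cells given 5-fluorouridine plus compound; after 16 hr at 37 °C/5% CO2, ONE-Glo was added and luciferase measured 30 min later.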
# SW480 rereplic – A quantitative high throughput screen for small molecules that induce DNA re-replication in SW480 colon adenocarcinoma cells; 340,000 tested, 1.8% active; SW480 DNA re-replication, Hoechst DNA content imaging, 48 h; AID 624297, 2012; Potency, µM (series often up to 46.1 µM), for inactives: at the highest dose re-replication activation, hits mostly activators; further: % of control where 0% means no effect; nearly all actives have a fitted effect of over 55% in size
#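 250 cells/well; 23 nL cpd via pin tool; 48 hr, 37 C, 5% CO2; Hoechst 40 min; imager read of total nuclear intensity, ex 405/em 500-530 nm.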
# MCF10A rerep – A quantitative high throughput screen for small molecules that induce DNA re-replication in MCF 10a normal breast cells. MCF 10A DNA re-replication, Hoechst nuclear intensity, 48 h. Potency, µM (series often up to 46.1 µM), for the others: at the top dose activity, positive = re-replication, hits mostly activators. 350,000 tested, 2.9% active. AID 624296, 2012; further: % of control where 0% means no effect; nearly all actives have a fitted effect of over 50% in size
# VP16 counter – VP16 counterscreen qHTS for inhibitors of ROR gamma transcriptional activity; Drosophila S2 Gal4-VP16 UAS-luciferase, luminescence, 20 h; Potency, µM (series often up to 53.6 µM), for inactives: top-dose activity, negative = inhibition, hits mostly inhibitors; 310,000 tested, 3.5% active; AID 2546, 2010;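 further: Gal4-VP16 expression switched on by copper sulfate through the metallothionein promoter; on the % scale 0 is the no-effect control and ±100 the full control effect; nearly all actives have a fitted effect of over 50% in size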
# * hit, by the source's call; u = inconclusive; x = no result given; [ ] = another dose, or the depositor's remark. The call rests on the fitted dose curve; in most records, active means well fitted curve in the direction sought with a large enough effect; inconclusive means small, poorly fitted or top-dose-only effect, or another doubt; inactive means no such curve, though single readings can be large; an effect the other way counts as inactive or inconclusive. Potency means the concentration at half of the fitted maximal effect.
SMILES,RORgamma inh,ELG1 repair inh,SW480 rereplic,MCF10A rerep,VP16 counter
O=C(c1cc(-c2ccccc2)nc2ccccc12)N1CCCc2ccccc21,42%,18µM*,u,13%,2%
N/C(=N\OC(=O)c1ccc(Cl)cc1Cl)c1ccccc1,5µM*,u,1%,-3%,u
Cc1ccc(S(=O)(=O)CC(=O)Nc2ccc(S(=O)(=O)Nc3onc(C)c3C)cc2)cc1,0%,7%,10µM*,-1%,-1%
CC(C)c1ccc(NC(=O)C2CCC(CNC(=O)[C@@H]3Cc4ccccc4CN3)CC2)cc1 (stereo partly specified),7%,u,u,15µM*,-6%
Cc1ccc(NC(=O)C(OC(=O)c2ccc(O)cc2)c2ccccc2)cc1Cl (stereo unspecified),-26%,u,5%,26µM*,-8%
C=CCn1c(-c2ccccc2)n[nH]c1=S,u,16%,-3%,7%,0%
C=CCn1c(=O)c(C(=O)Nc2ccccc2C)c(O)c2ccccc21,6%,u,4%,18µM*,22%
CC(=O)Nc1ccc(S(=O)(=O)NCc2ccncc2)cc1,7.1µM*,-14%,-2%,14%,2µM*
CCn1c(=O)c(C(=O)NCCc2ccccc2)c(O)c2ccccc21,-1%[0.365 µM],-7%,9%,u,x
COCCOC(=O)c1c(C)nc(SCC(=O)Nc2ccc(C)cc2)c(C#N)c1-c1ccco1,26%,u,3%[9.22 µM],-2%,2%
Cc1cc(C)n(-c2nc3ccccc3nc2Nc2ccc3c(c2)OCO3)n1,-8%,-3%,6%,16µM*,-4%
CCOc1ccc(S(=O)(=O)NCc2ccncc2)cc1,0%,u,0%,7%,2%
Cc1ccc(NC(=O)Cn2nc(C(=O)O)c3ccccc3c2=O)cc1S(=O)(=O)N1CCCCCC1,x,x,-2%,8%,x
CCn1ccnc1CNC(=O)c1ccc2oc(C(C)C)nc2c1,-27%,3%,3%,0%,15%
NC(=O)c1ccc(NC(=O)COC(=O)c2ccc(Br)c(S(=O)(=O)N3CCOCC3)c2)cc1,x,x,1%,1%,x
O=C(c1ccc(Cl)c(S(=O)(=O)N2CCCC2)c1)N1CCN(c2ccc(F)cc2)CC1,5%,21µM*,-3%,u,4%
O=C(CC1SC(=O)N(c2ccccc2)C1=O)Nc1ccc(Cl)cc1 (stereo unspecified),16µM*,7%,-16%,3%,-6%
C=C[C@@]1(C)C[C@H](OC(=O)CSC(C)(C)CNC(=O)[C@@H](N)C(C)C)[C@@]2(C)C(C)CC[C@@]3(CCC(=O)[C@@H]32)[C@H](C)[C@H]1O (stereo partly specified),-1%,x,17%,0%,-3%
O=C(CC1SC(=NCCc2ccccc2)N(/N=C/c2cccs2)C1=O)Nc1ccc(Cl)cc1 (stereo unspecified),0.5µM*,11%,5%,u,0.79µM*
CC(C)(C)C1CCC(=NNC(=O)C(=O)NCc2cccnc2)CC1 (stereo unspecified),-20%,2%,-5%,-1%,-3%
C=CCSc1cc(C)nc2c(-c3ccccc3)cnn12,10µM*,u,u,11%,u
Cc1ccc(-c2cc(-c3ccc(F)cc3)nc(N)c2C#N)o1,0%,u,12µM*,3.7µM*,-28%
Cc1cc(C)n(CC2CC(=O)N(c3ccc(F)c(Cl)c3)C2=O)n1 (stereo unspecified),14µM*,17%,-2%,3%,4%
CCOC(=O)c1nc(C)nc(Sc2n[nH]c(-c3cc(C(F)(F)F)cc(C(F)(F)F)c3)n2)c1C,-33%,-19%,-20%,16µM*,0%
O=C(CCc1ccccc1)NCC(=O)N/N=C/c1ccc(O)cc1O,-10%,8.2µM*,u,u,-13%

# High-throughput results deposited in PubChem by National Center for Advancing Translational Sciences (NCATS).
